Among the data in PubChem BioAssay (EPA / NIEHS) are outcome and AC50 values, retold here.

Read-out in experiment [1]: C-C motif chemokine 2 (Homo sapiens) (UniProt P13500)
Briefly: BSK_KF3CT_MCP1: BioMAP Diversity Plus: KF3CT Assay for Monocyte Chemoattractant Protein 1 (MCP1/CCL2) Biomarker Activity (AID 2283073). Conditions: primary human keratinocytes with fibroblasts; actives raise or lower the signal. The procedure, abridged: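 Biomarker MCP-1 is measured by ELISA in primary human keratinocytes co-cultured with foreskin fibroblasts, 24 h after chemical treatment; DMSO serves as the negative control and activity baseline.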

Read-out in experiment [2]: Matrix Metallopeptidase 9 (MMP9), MMP9 (gene 4318)
Briefly: BSK_KF3CT_MMP9: BioMAP Diversity Plus: KF3CT Assay for Matrix Metallopeptidase 9 (MMP9) Biomarker Activity (AID 2283074).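 For AC50: MMP9 protein level quantified by ELISA in the co-culture.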 Conditions: primary human keratinocytes with fibroblasts; actives raise or lower the signal. The method in brief: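 Human keratinocyte and foreskin fibroblast co-culture exposed to chemicals for 24 h; MMP9 biomarker measured by ELISA, bidirectional fitting relative to DMSO; cytotoxicity tracked by SRB total protein staining in parallel cultures.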

Read-out in experiment [3]: urokinase plasminogen activator (uPA), PLAU (gene 5328)
As to the kind of experiment: BSK_KF3CT_uPA: BioMAP Diversity Plus: KF3CT Assay for urokinase plasminogen activator (uPA) Biomarker Activity (AID 2283075). To be noted: primary human keratinocytes with fibroblasts; actives raise or lower the signal. The procedure, abridged: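 Primary human keratinocyte/foreskin fibroblast co-culture exposed to chemical; uPA measured by ELISA at 24 h. Bidirectional fit versus DMSO, with parallel SRB total-protein staining for cytotoxicity.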

Read-out in experiment [4]: CD40, CD40 (gene 958)
Briefly: BSK_LPS_CD40: BioMAP Diversity Plus: LPS Assay for CD40 Biomarker Activity (AID 2283076). Conditions: primary human HUVEC with PBMC; actives raise or lower the signal. The procedure, abridged: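 Using a multiplexed primary human co-culture (umbilical vein endothelium plus PBMC), CD40 was read by ELISA 24 h after dosing, with cytotoxicity tracked by sulforhodamine B staining of parallel cultures and activity fitted bidirectionally versus DMSO.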

Read-out in experiment [5]: E-selectin (Homo sapiens) (UniProt P16581)
Briefly: BSK_LPS_Eselectin: BioMAP Diversity Plus: LPS Assay for Eselectin Biomarker Activity (AID 2283077). Conditions: primary human HUVEC with PBMC; actives raise or lower the signal. The procedure, abridged:
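Dose chemical onto LPS-driven HUVEC/PBMC co-culture; after 24 h, run ELISA for E-selectin; fit up- and down-going responses relative to DMSO control.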

Read-out in experiment [6]: Interleukin-8 (IL8), CXCL8 (gene 3576)
Briefly: BSK_LPS_IL8: BioMAP Diversity Plus: LPS Assay for Interleukin-8 (IL8) Biomarker Activity (AID 2283078). To be noted: primary human HUVEC with PBMC; actives raise or lower the signal. The method in brief: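 In this LPS system, chemical-treated human umbilical vein endothelium/PBMC co-cultures were harvested at 24 h for IL-8 ELISA.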

The nature of experiment [7]: BSK_LPS_SRB: Viability Assessment in the BioMAP Diversity Plus: LPS Assay (AID 2283079).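 Note: total protein by sulforhodamine B absorbance as a cytotoxicity measure; measured one day after compound addition; fitted in both directions against DMSO so loss or gain of signal counts.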 Conditions: primary human HUVEC with PBMC. The method in brief:
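Cytotoxicity endpoint in human endothelial–PBMC co-culture: 24 h exposure, then SRB (0.1%) staining, 560 nm read.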

Read-out in experiment [8]: Interleukin-1 alpha (IL1a), IL1A (gene 3552)
Briefly: BSK_LPS_IL1a: BioMAP Diversity Plus: LPS Assay for Interleukin-1 alpha (IL1a) Biomarker Activity (AID 2283080). To be noted: primary human HUVEC with PBMC; actives raise or lower the signal. The procedure, abridged: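 Primary human HUVEC and PBMC co-culture stimulated with LPS is dosed and harvested at 24 h. Both increases and decreases in ELISA-measured IL-1a are scored relative to DMSO.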

Read-out in experiment [9]: Monocyte Chemoattractant Protein-1 (MCP1), CCL2 (gene 6347)
As to the kind of experiment: BSK_LPS_MCP1: BioMAP Diversity Plus: LPS Assay for Monocyte Chemoattractant Protein-1 (MCP1) Biomarker Activity (AID 2283081).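 For AC50: secreted MCP-1 protein quantified by ELISA in culture supernatant.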 Conditions: primary human HUVEC with PBMC; actives raise or lower the signal. The method in brief:
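Values derive from bidirectional fitting against DMSO of ELISA-measured MCP-1 in a human primary endothelial and mononuclear cell co-culture, 24 h after chemical addition under LPS activation.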

A short description of experiment [10]: BSK_LPS_PGE2: BioMAP Diversity Plus: LPS Assay for Prostaglandin E2 (PGE2) Biomarker Activity (AID 2283082).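 For AC50: secreted prostaglandin E2 measured by ELISA in LPS-stimulated co-culture.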 Conditions: primary human HUVEC with PBMC; actives raise or lower the signal. The method in brief:
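LPS-activated HUVEC/PBMC co-culture; cmpd dosed, 24 h; PGE2 by ELISA; bidirectional fit vs DMSO; SRB (0.1%, TCA-fixed, 560 nm) in parallel plates for overt cytotox.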

Read-out in experiment [11]: Macrophage colony-stimulating factor (MCSF), CSF1 (gene 1435)
As to the kind of experiment: BSK_LPS_MCSF: BioMAP Diversity Plus: LPS Assay for Macrophage colony-stimulating factor (MCSF) Biomarker Activity (AID 2283083). Conditions: primary human HUVEC with PBMC; actives raise or lower the signal. The method in brief:
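Bidirectional fit versus DMSO of ELISA-measured M-CSF in co-cultured human umbilical vein endothelial cells and PBMC, sampled 24 h after dosing.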

Read-out in experiment [12]: Tissue Factor, F3 (gene 2152)
As to the kind of experiment: BSK_LPS_TissueFactor: BioMAP Diversity Plus: LPS Assay for Tissue Factor Biomarker Activity (AID 2283084). Conditions: primary human HUVEC with PBMC; actives raise or lower the signal. The method in brief: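 Read-out: CD142 ELISA, 24 h. System: LPS-driven human endothelial/PBMC co-culture. Analysis: up- or down-signal fitted against DMSO.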

Read-out in experiment [13]: Tumor necrosis factor (Homo sapiens) (UniProt P01375)
As to the kind of experiment: BSK_LPS_TNFa: BioMAP Diversity Plus: LPS Assay for Tumour Necrosis Factor alpha (TNFa) Biomarker Activity (AID 2283085). Conditions: primary human HUVEC with PBMC; actives raise or lower the signal. The procedure, abridged: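 Read-out is ELISA of TNFa in primary human endothelial cell–PBMC co-cultures at 24 h after compound. Activity in either direction was fitted against DMSO.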

Read-out in experiment [14]: Vascular cell adhesion molecule 1 (VCAM1), VCAM1 (gene 7412)
Briefly: BSK_LPS_VCAM1: BioMAP Diversity Plus: LPS Assay for Vascular cell adhesion molecule 1 (VCAM1) Biomarker Activity (AID 2283086). Conditions: primary human HUVEC with PBMC; actives raise or lower the signal. The procedure, abridged:
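HUVEC + PBMC co-culture, LPS system; compound 24 h; VCAM-1 by ELISA; bidirectional fit vs DMSO control; parallel SRB (0.1%, TCA-fixed, 560 nm) for cytotoxicity.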

Read-out in experiment [15]: CD38, CD38 (gene 952)
As to the kind of experiment: BSK_SAg_CD38: BioMAP Diversity Plus: SAg Assay for CD38 Biomarker Activity (AID 2283087). To be noted: primary human HUVEC with PBMC; actives raise or lower the signal. The method in brief: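 Human HUVEC plus PBMC co-culture stimulated with superantigen; CD38 measured by ELISA 24 h after chemical dosing. Fluorescence read-out, bidirectional fit against DMSO; cytotoxicity tracked in parallel by SRB and Alamar Blue.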

Read-out in experiment [16]: CD40, CD40 (gene 958)
Briefly: BSK_SAg_CD40: BioMAP Diversity Plus: SAg Assay for CD40 Biomarker Activity (AID 2283088). To be noted: primary human HUVEC with PBMC; actives raise or lower the signal. The procedure, abridged: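 Endpoint derived by fitting increases or decreases versus DMSO controls. CD40 is detected by fluorescence ELISA in a human vascular co-culture of endothelium and PBMC at 24 h.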

Read-out in experiment [17]: CD69, CD69 (gene 969)
Briefly: BSK_SAg_CD69: BioMAP Diversity Plus: SAg Assay for CD69 Biomarker Activity (AID 2283089).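 For AC50: cell surface CD69 protein quantified by ELISA with fluorescence detection.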 To be noted: primary human HUVEC with PBMC; actives raise or lower the signal. The method in brief:
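Values derive from bidirectional fitting relative to DMSO vehicle. Cells: umbilical vein endothelium plus peripheral blood mononuclear cells, treated 24 h before fluorescent ELISA for CD69.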

Read-out in experiment [18]: Monocyte Chemoattractant Protein-1 (MCP1), CCL2 (gene 6347)
As to the kind of experiment: BSK_SAg_MCP1: BioMAP Diversity Plus: SAg Assay for Monocyte Chemoattractant Protein-1 (MCP1) Biomarker Activity (AID 2283090). Conditions: primary human HUVEC with PBMC; actives raise or lower the signal. The procedure, abridged:
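MCP-1 levels in the endothelial–PBMC SAg co-culture were quantified by ELISA at 24 h post-dosing; both increases and decreases versus DMSO scored. Cytotoxicity monitored by SRB total protein in parallel cultures.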

Read-out in experiment [19]: E-selectin (Homo sapiens) (UniProt P16581)
As to the kind of experiment: BSK_SAg_Eselectin: BioMAP Diversity Plus: SAg Assay for Eselectin Biomarker Activity (AID 2283091). Conditions: primary human HUVEC with PBMC; actives raise or lower the signal. The procedure, abridged: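 Endpoint values derive from bidirectional fitting relative to DMSO, using ELISA-measured E-selectin in a human vascular co-culture (umbilical vein endothelium plus PBMC) sampled 24 h after dosing.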

Calls of active or inactive are those of the source. Rule for the calls: active = hit-call score of the fitted dose curve at least 0.9, where 1 is the maximum; inactive = score below 0.9.

Chain of E-selectin (Homo sapiens) (P16581 whole entry, looked up): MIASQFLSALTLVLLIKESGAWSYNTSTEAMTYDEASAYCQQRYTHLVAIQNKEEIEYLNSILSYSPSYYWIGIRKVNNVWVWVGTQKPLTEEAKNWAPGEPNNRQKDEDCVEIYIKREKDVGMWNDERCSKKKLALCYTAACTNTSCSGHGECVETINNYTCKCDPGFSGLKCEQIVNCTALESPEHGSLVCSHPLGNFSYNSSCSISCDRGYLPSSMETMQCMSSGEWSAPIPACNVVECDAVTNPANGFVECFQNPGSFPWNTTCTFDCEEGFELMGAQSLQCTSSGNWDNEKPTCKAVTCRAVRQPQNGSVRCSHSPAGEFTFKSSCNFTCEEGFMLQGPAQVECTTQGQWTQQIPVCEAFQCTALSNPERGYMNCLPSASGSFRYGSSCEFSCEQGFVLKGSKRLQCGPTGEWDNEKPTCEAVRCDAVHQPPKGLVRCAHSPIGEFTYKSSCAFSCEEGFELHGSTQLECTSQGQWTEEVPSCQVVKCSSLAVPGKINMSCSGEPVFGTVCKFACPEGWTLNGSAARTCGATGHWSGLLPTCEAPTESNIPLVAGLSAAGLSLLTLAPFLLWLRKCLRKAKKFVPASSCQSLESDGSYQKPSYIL
Chain of Tumor necrosis factor (Homo sapiens) (P01375 whole entry, looked up): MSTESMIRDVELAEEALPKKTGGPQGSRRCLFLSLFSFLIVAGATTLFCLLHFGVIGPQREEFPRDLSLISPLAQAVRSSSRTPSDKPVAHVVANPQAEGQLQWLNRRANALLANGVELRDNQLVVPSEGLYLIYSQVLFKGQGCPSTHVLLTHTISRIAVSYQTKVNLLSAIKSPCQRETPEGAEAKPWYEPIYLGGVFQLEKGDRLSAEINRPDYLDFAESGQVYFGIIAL

As for `C[C@]12CC[C@@H]3c4ccc(O)cc4CC[C@H]3[C@@H]1C[C@@H](O)[C@@H]2O`, the result in experiment [1], in experiment [2], in experiment [3], in experiment [4], in [5] and in experiment [6] was inactive. Also, the result in [7], in experiment [8], in experiment [9], in experiment [10], in [11] and in experiment [12] was inactive. For the same compound, the outcome in experiment [13], in [14], in experiment [15], in experiment [16], in experiment [17] and in [18] was inactive. In addition, in experiment [19], the result was inactive.
In the case of `CC(C)(C)c1ccc(O)c(O)c1`, the outcome in experiment [1], in experiment [3] and in [10] was inactive. For the same compound, the concentration at half-maximal activity (AC50) (in general, the concentration at which the activity in the assay is half-maximal) in experiment [2] is 20 µM (active); in [4] it was 20 µM (active); in [5] it was 33.4 µM (active); in [6], 30.6 µM (active); in [7], 31.4 µM (active); in experiment [8], 29.3 µM (active). Also, the half-maximal activity concentration (AC50) in [9] was 29.1 µM (active); in experiment [11], 29.2 µM (active); in experiment [12], 20 µM (active); in experiment [13], 32.8 µM (active); in experiment [14], 24 µM (active); in [15], 28.5 µM (active). The AC50 in [16] is 27.3 µM (active); in experiment [17], 20 µM (active); in [18] it was 30.6 µM (active); in [19], 19.2 µM (active).
For the compound `N=C(N)c1ccc(OCCCCCOc2ccc(C(=N)N)cc2)cc1`, the result in [1], in [2], in [3], in [4], in experiment [5] and in experiment [7] was inactive. The result in experiment [9], in experiment [10], in [13], in experiment [14], in [15] and in [16] was inactive. The outcome in [18] and in experiment [19] was inactive. The AC50 in experiment [6] is 12.7 µM (active); in [8] it was 17.5 µM (active); in [11], 13.5 µM (active); in experiment [17], 1.21 µM (active).
Turning to `Cc1cccc2c1ccc1ccccc12`, the outcome in [1], in [2], in [3], in experiment [4], in experiment [5] and in experiment [6] was inactive. Besides, the outcome in [7], in [8], in experiment [9], in experiment [10], in experiment [11] and in experiment [13] was inactive. Moreover, the outcome in experiment [14], in experiment [15], in experiment [16], in [17], in experiment [18] and in experiment [19] was inactive. Further, the AC50 in experiment [12] was 3.97 µM (active).
For the compound `CCCCCc1ccc(O)cc1`, the concentration at half-maximal activity (AC50) in experiment [1] is 9.12 µM (active); in experiment [2], 20 µM (active); in experiment [3], 14.8 µM (active); in [4], 29.5 µM (active); in experiment [5] it was 31.4 µM (active); in [6] it was 36.1 µM (active). For the same compound, the AC50 in experiment [7] was 28.4 µM (active); in experiment [8], 31.7 µM (active); in experiment [9] it was 31.4 µM (active); in experiment [10], 1.39 µM (active); in experiment [11], 27.2 µM (active); in experiment [13], 31.4 µM (active). In addition, the concentration at half-maximal activity (AC50) in [14] was 32.4 µM (active); in experiment [15], 33.6 µM (active); in experiment [16] it was 29.6 µM (active); in experiment [17], 30.9 µM (active); in [18], 27.5 µM (active); in experiment [19], 26.8 µM (active).
